Bioassay records (PubChem BioAssay)
In the library only some 1.3% were active in any assay of this set; here they are far more common.
Vc quorum ag = inducers of Vibrio cholerae quorum light production without autoinducers; V. cholerae BH1578 lux reporter, luminescence, 6 h; activation, % at 18.7 µM; 0.16% of 350,000 active; AID 588436; in the data active means activation mostly above about 9.7%, no sharp cut-off
CCHF vOTU inh = blocks the CCHF virus ovarian tumor domain protease. CCHFV vOTU protease, Pep-AMC fluorescence. inhibition, % at 11.5 µM. AID 651958. 0.55% of 370,000 active; in the data active means inhibition above about 30%; further: 0% = vehicle wells with enzyme and 100% = no enzyme wells
DUSP3 inh = blocks human VHR1 dual specificity phosphatase; P51452; recombinant VHR phosphatase, pNPP absorbance; inhibition, % at 13.3 µM; 0.52% of 290,000 active; in the data active means inhibition above about 50%
Target sequence (P51452 whole entry, looked up): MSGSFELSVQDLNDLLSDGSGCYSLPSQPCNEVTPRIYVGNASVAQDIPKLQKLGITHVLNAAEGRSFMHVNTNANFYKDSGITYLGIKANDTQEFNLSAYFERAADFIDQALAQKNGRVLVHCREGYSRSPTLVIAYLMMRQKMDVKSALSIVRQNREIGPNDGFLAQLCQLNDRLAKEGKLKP
PriA SSB inh = blocks PriA binding to SSB C-terminal tail | AlphaScreen SSBct-PriA binding, biotinylated peptide | inhibition, % at 33 µM | 0.6% of 430,000 active; in the data active means inhibition mostly above about 37%, no sharp cut-off; inactive means mostly below about 20%;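 further: plate controls were negative control peptide for no effect and reference peptide for full effect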
TcdB GH inh = TcdB glycohydrolase inhibition; TcdB glycohydrolase enzymatic assay, plate reader; 0.24% of 350,000 active; inhibition, % at 9.99 µM; in the data active means inhibition above about 10%
3CLpro inhibitor = SARS-CoV 3CLpro protease inhibition | 0.14% of 290,000 active | recombinant SARS-CoV 3CLpro, quenched FRET peptide cleavage | inhibition, % at 6 µM | P0C6X7; in the data active means inhibition above about 12%
* marks the source's active call; other numbers are inactive results; i = inactive; nt = no result shown; + = active, no number; ! = not confirmed by another sample.

SMILES | Vc quorum ag | CCHF vOTU inh | DUSP3 inh | PriA SSB inh | TcdB GH inh | 3CLpro inhibitor
NS(=O)(=O)c1ccc(CNC(=O)c2cc(C3CC3)n(C3CCS(=O)(=O)C3)n2)cc1 (stereo not drawn) | nt | nt | nt | -6 | nt | nt
Cc1oc2c(c1C(=O)NCc1cccnc1)C(=O)c1ccccc1C2=O | nt | nt | -11 | 1 | nt | 4
CCOc1ccccc1NC(=O)CCNS(=O)(=O)c1cccc2nonc12 | 0 | 20 | 4 | -14 | 14* | -2
Cc1cc2ncc(-c3ccccc3)nc2cc1C | -1 | -4 | 28 | 2 | 0 | 2
COc1ccc(CN2CCC(n3nccc3NC(=O)c3ccc4c(c3)OCO4)CC2)cc1C | 0 | 0 | 52* | 3 | 2 | -6
CN(C)c1ccc(C2C(=C(O)c3ccccc3)C(=O)C(=O)N2CCCC(=O)O)cc1 (stereo not drawn) | nt | nt | nt | -6 | nt | nt
CCOc1ccc(CC(=O)NCC[C@H](O)c2cc(C)oc2C)cc1 | nt | nt | nt | 2 | nt | nt
CC1(C)C2CCC1(CS(=O)(=O)N1CCOC(c3ccccc3)C1)C(=O)C2 (stereo not drawn) | nt | nt | nt | 5 | nt | nt
N#C/C(=C(/O)c1ccc([N+](=O)[O-])o1)c1nc2ccccc2[nH]1 | 35* | -3 | 3 | 0 | 0 | 3
Cn1cccc1-c1cc(C(=O)N/N=C/c2cccc(Br)c2)[nH]n1 | nt | nt | nt | 47* | nt | nt
C=CCOc1c(Br)cc(CNc2ccc(NC(=O)C(C)C)c(OC)c2)cc1OC | -1 | 13 | 26 | 42* | nt | 3
O=C(CC1N=C2c3ccccc3N=C(SCc3ccc(F)cc3)N2C1=O)NCc1ccco1 (stereo not drawn) | 17* | -7 | -15 | 0 | nt | -1
CCCN1CCCc2cc(CCNC(=O)c3c(OC)cccc3OC)ccc21 | nt | nt | nt | 80* | nt | nt
CCNC(=O)C(=O)NCCc1ccc2c(c1)CCCN2CC | nt | nt | nt | 58 | nt | nt
c1cncc(Nc2nc(-c3cccs3)cs2)c1 | 0 | nt | 0 | -15 | 2 | 4
COC(=O)C1=C(C)NC(=S)NC1c1ccc(F)c(Br)c1 (stereo not drawn) | nt | nt | nt | 7 | nt | nt
COc1ccc2[nH]c3c(=O)n(CCCCC(=O)NCCN4CCCC4)c(=S)[nH]c3c2c1 | i | -3 | 6 | -12 | 11* | -4
O=C(NCC1(O)CCOc2ccccc21)c1ccoc1 (stereo not drawn) | nt | nt | nt | 21 | nt | nt
COc1ccc(Cn2c3nc4ccccc4nc3c3c(=O)n(Cc4ccco4)c(C)nc32)cc1 | nt | nt | 91* | nt | nt | nt
Cn1cc(CC(=O)NCCc2csc(-n3cccn3)n2)c2ccccc21 | nt | nt | nt | 2 | nt | nt
CCOC(=O)c1sc2nc(OCCN3CCOCC3)cc(C)c2c1N | nt | -35 | nt | nt | 12* | nt
CCC(=O)NCCCn1nc(-c2ccc(C)cc2)ccc1=O | nt | nt | nt | -8 | nt | nt
CC(C)Cn1c(S(=O)(=O)O)nc2ccccc21 | i | -10 | 5 | -2 | 1 | 4
Cc1cccc(N=C2NN=C(c3ccccc3F)CS2)c1C | -2 | 23 | 29 | 44* | 1 | -1
CCCn1c(O)c(N=N)c2ccccc21 | + | 2 | 10 | 6 | 0 | 3
SMILES | Vc quorum ag | CCHF vOTU inh | DUSP3 inh | PriA SSB inh | TcdB GH inh | 3CLpro inhibitor
CCCN1CCCc2cc(CCNS(=O)(=O)c3ccc(OC)c(Cl)c3)ccc21 | nt | nt | nt | 44* | nt | nt
CC(C)Oc1ccc(C(=O)NCCc2ccc(N3CCCC3)cc2)cc1 | nt | nt | nt | -8 | nt | nt
CS(=O)(=O)N1CCCC(C(=O)Nc2nnc(C3CCCCC3)o2)C1 (stereo not drawn) | nt | nt | nt | 1 | nt | nt
CCCCN(C(=O)CSCC(=O)Nc1cccc(C)c1)c1c(N)n(CCCC)c(=O)[nH]c1=O | 1 | -2 | nt | -3 | -1 | nt
O=c1c2scc(-c3ccccc3)c2ncn1Cc1cc(=O)n2ccccc2n1 | nt | nt | nt | -10 | nt | nt
CS(=O)(=O)N1CCCC(C(=O)Nc2nnc(CS(=O)(=O)c3ccccc3)o2)C1 (stereo not drawn) | nt | nt | nt | -2 | nt | nt
NC(=O)Nc1ccc(Nc2ccccc2)cc1 | i | 18 | 8 | 17 | 15* | 0
O=C(CCNC(=O)c1ccccc1Cl)N/N=C\c1ccc(O)cc1 | -1 | -6 | 24 | nt | 15* | -1
Cc1ccc2cc(COC(=O)c3ccco3)c(=O)[nH]c2c1 | 17* | -6 | 22 | -13 | nt | 0
Cc1cc(S(=O)(=O)NC2CC(C)(C)NC(C)(C)C2)c(Cl)cc1Cl | i | -10 | 60* | -3 | 0 | -8
C=CCNC(=O)C1CCN(c2ccc(S(=O)(=O)N3CCOCC3)cc2Cl)CC1 | -2 | 20 | 16 | 9 | 1 | 2
CC(=O)N1CCN=C1SCc1ccc(Br)cc1 | 0 | 10 | 53* | -20 | 1 | 2
CCOC(=O)C(C)Sc1ccc2nnc(-c3ccccn3)n2n1 (stereo not drawn) | nt | nt | nt | 76* | nt | nt
Cc1ccnc(NC(=O)CCC(=O)N(CC(=O)NCCc2ccccc2)c2ccc(F)cc2)c1 | -1 | 8 | 25 | 1 | 0 | 3
CCn1cc(CN2CCC(C(=O)Nc3cccc(-c4cccc(OC)c4)c3)CC2)cn1 | i | -7 | 41 | -2 | 1 | -2
Cc1ccc2nc(/C(C#N)=C\c3ccc([N+](=O)[O-])o3)[nH]c2c1 | -1 | -1 | 24 | -5 | nt | 3
CC(=NNC(=O)c1cc2ccccc2cc1O)c1ccccn1 | nt | nt | nt | 36 | nt | nt
CC(=NNc1ccc([N+](=O)[O-])cc1)c1c[nH]c2ccccc12 | nt | nt | nt | 40* | nt | nt
C[C@H](Oc1ccccc1)C(=O)N1CCC(c2nnc(-c3ccc(F)cc3)o2)CC1 | nt | nt | nt | -17 | nt | nt
O=[N+]([O-])c1ccccc1NN=C1CC2CC=CC12 (stereo not drawn) | nt | nt | nt | 71* | nt | nt
Cc1csc(NC(=O)Cn2nc(C)c([N+](=O)[O-])c2C)n1 | i | -5 | 26 | -15 | 1 | 2
Cn1c(CC(=O)NNC(=O)c2cccnc2)nc2ccccc21 | 20* | -5 | nt | -5 | 1 | nt
Cc1[nH]n(-c2ccccc2)c(=O)c1C(C[N+](=O)[O-])c1ccccc1Cl (stereo not drawn) | 0 | 0 | 34 | -5 | nt | 1
CC(=O)Nc1n[nH]c(=S)s1 | -1 | -2 | nt | -8 | 18* | nt
C=CCNc1n[nH]c(=S)s1 | -8 | 9 | nt | nt | 15* | nt
SMILES | Vc quorum ag | CCHF vOTU inh | DUSP3 inh | PriA SSB inh | TcdB GH inh | 3CLpro inhibitor
COc1ccc(NC(=O)CN2CCN(CC(=O)Nc3ccc(OC)c(OC)c3)CC2)cc1 | -1 | 18 | 22 | 4 | nt | 0
O=C(CSc1ccccc1)N(CCCn1ccnc1)c1nc2c(Cl)cccc2s1 | nt | nt | nt | 1 | nt | nt
CC1=CC(=C2C(=O)NC(=O)NC2=O)C=C(C(F)(F)F)N1Cc1ccccc1 | i | 0 | -2 | 6 | 2 | -1
CCCC(=O)Nc1cccc2c1CCCC2 | 0 | 8 | -15 | -4 | nt | 4
Cc1ccccc1NS(=O)(=O)c1ccc(OCC(=O)N2CCCCC2)cc1 | -4 | -11 | -12 | -3 | 11* | 0
O=C(Nc1ccn(Cc2c(F)c(F)c(F)c(F)c2F)n1)c1ccc(COc2ccccc2Cl)cc1 | 0 | -14 | 52* | -18 | nt | -1
COc1cccc(CNC(=O)Nc2c[nH]c3ccccc23)c1 | nt | nt | nt | 17 | nt | nt
O=C(Cc1ccsc1)NC[C@]1(O)CCc2ccccc21 | nt | nt | nt | -14 | nt | nt
CCCc1nnc(NC(=O)CCC(=O)N2CCN(Cc3ccc(C)cc3C)CC2)s1 | -1 | 17 | -2 | -14 | 0 | 7
COc1ccc(C(CC(=O)c2ccco2)Sc2cccc3cccnc23)cc1OC (stereo not drawn) | nt | nt | nt | 81* | nt | nt
CCC(C)NC(=O)c1ccc2c(c1)S(=O)(=O)c1ccccc1C2=O (stereo not drawn) | i | 7 | 56* | 3 | -1 | -6
